Results from PubChem BioAssay (NCI).
About 79,000 compounds went through this panel and 15% of them were active in at least one assay; those are over-represented in the sample as a whole. Unmarked numbers belong to inactive results. Activity calls are given as the source filed them. Rule as the data show it: active = growth inhibition above about 70%; inactive = the rest.

Experiments:
[1] = NCI Yeast Anticancer Drug Screen. Data for the rad50 strain (AID 155);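 also: 0% = growth of vehicle-only cultures of the same strain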; details: S. cerevisiae rad50 strain growth inhibition, active compounds read high
Outline: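 Growth of the mutant yeast was measured after compound exposure and referenced to vehicle-treated cultures.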

[2] = NCI Yeast Anticancer Drug Screen. Data for the mec2-1 strain (AID 157); details: S. cerevisiae mec2-1 strain, active compounds read high
Outline: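 Strain: mec2-1 (DNA repair/cell cycle alteration). Compound exposure, then growth measured; inhibition expressed relative to vehicle.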

[3] = NCI Yeast Anticancer Drug Screen. Data for the sgs1 mgt1 strain (AID 161);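 also: 0% = growth of cultures given vehicle only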; details: S. cerevisiae sgs1 mgt1 strain, active compounds read high
Outline: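 Test agents were incubated with a DNA-repair-mutant yeast strain. Growth was then read and compared against vehicle-treated controls.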

[4] = NCI Yeast Anticancer Drug Screen. Data for the cln2 rad14 strain (AID 165);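 also: 0% = growth equal to vehicle treated cultures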; details: S. cerevisiae cln2 rad14 strain, active compounds read high
Outline: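 Compounds are applied to the cln2 rad14 yeast strain, and growth is then compared with that of vehicle-treated cultures to give inhibition.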

[5] = NCI Yeast Anticancer Drug Screen. Data for the bub3 strain (AID 167); details: S. cerevisiae bub3 mutant strain, active compounds read high
Outline: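 Whole-cell yeast assay. The mutant strain was incubated with compounds, and growth inhibition was determined by comparison with vehicle-treated cells.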

[6] = NCI Yeast Anticancer Drug Screen. Data for the mlh1 rad18 strain (AID 175); details: S. cerevisiae mlh1 rad18 strain growth inhibition, active compounds read high
Outline: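 Read-out is yeast growth inhibition, calculated against vehicle-only controls. The compound was applied to a strain engineered with DNA damage repair alterations.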

[7] = at 5.0 µM (retest, dose inferred, filed as 0.5)
[8] = at 50.0 µM (retest, dose inferred, filed as 5.0)

SMILES | growth inhibition [1, 7] | growth inhibition [1, 8] | growth inhibition ([1]; at 50.0 µM) | growth inhibition [2, 7] [%] | growth inhibition [2, 8] | growth inhibition ([2]; at 50.0 µM) | growth inhibition [3, 7] | growth inhibition [3, 8] | growth inhibition ([3]; at 50.0 µM) | growth inhibition [4, 7] [%] | growth inhibition [4, 8] | growth inhibition ([4]; at 50.0 µM) | growth inhibition [5, 7] [%] | growth inhibition [5, 8] | growth inhibition ([5]; at 50.0 µM) | growth inhibition [6, 7] | growth inhibition [6, 8] | growth inhibition ([6]; at 50.0 µM)
Cc1ccc2c(c1)-c1cc(C)ccc1C2(O)c1ccccc1 | 3% | 83% (active) | 99% (active) | 14 | 66% | 97.9% (active) | 6% | 89% (active) | 93.7% (active) | -7 | 79% (active) | 97.2% (active) | 3 | 95% (active) | 96.7% (active) | -6% | 95% (active) | 99.2% (active)
CC(C)=CCc1ccc(O)cc1 | -24% | 97% (active) | -3.15% | 5 | 98% (active) | 25.1% | -13% | 98% (active) | -24.1% | 5 | 96% (active) | 34.8% | -10 | 99% (active) | 53.9% | 1% | 97% (active) | 1.75%
CC(=O)OCC1OC(OC2CCCc3c(O)c4c(c(O)c32)C(=O)c2ccccc2C4=O)C(OC(C)=O)C(OC(C)=O)C1OC(C)=O (stereo not given) | 32% | 96% (active) | 97.6% (active) | -8 | 98% (active) | 99.5% (active) | 16% | 98% (active) | 98.8% (active) | 2 | 96% (active) | 28.9% | 16 | 98% (active) | 99.2% (active) | 19% | 97% (active) | 82.1% (active)
O=C(NN=C1CCCCC1)c1ccc([N+](=O)[O-])cc1 | -1% | -7% | -0.5% | -17 | -11% | 0.2% | 13% | 9% | 10.6% | -1 | 10% | 37.5% | 19 | 24% | -2.95% | 4% | 7% | 20.2%
CCS(=O)(=O)C(C(O)C(O)C(O)C(O)CO)S(=O)(=O)CC (stereo not given) | -3% | -6% | 16.2% | -2 | -6% | 8.95% | -2% | -2% | 7.25% | 0 | -10% | 43.5% | 0 | 4% | -2% | -4% | -10% | -7.05%
O=C(/C=C/C(=O)N1CCCC1)N1CCCC1 | 6% | 10% | 1.15% | 3 | 1% | 0.65% | 4% | 3% | 14.8% | -4 | -11% | -1.35% | 2 | 6% | 2.55% | -2% | -2% | 37.4%
COc1ccccc1NC(=O)Oc1ccc(C(C)(CCC(=O)O)c2ccc(OC(=O)Nc3ccccc3OC)cc2)cc1 | -2% | 13% | -9.65% | 8 | 25% | -1.8% | -31% | -7% | 11.7% | 2 | -20% | 39.8% | 0 | 15% | 8.05% | -26% | -45% | -24.6%
c1cc(Nc2ccc(Nc3ccc(CN4CCCCC4)cc3)cc2)ccc1CN1CCCCC1 | 39% | 98% (active) | 81.8% (active) | 31 | 99% (active) | 89.8% (active) | 66% | 99% (active) | 90.9% (active) | 54 | 99% (active) | 83.2% (active) | 63 | 99% (active) | 89.2% (active) | 36% | 98% (active) | 87.5% (active)
CCCCCCCCCCNC(=O)C[n+]1cccc(C(=O)NCc2ccccc2)c1 | 8% | 99% (active) | 99.5% (active) | -1 | 100% (active) | 99.7% (active) | 5% | 100% (active) | 99.5% (active) | 14 | 99% (active) | 98.8% (active) | 8 | 99% (active) | 99.4% (active) | 11% | 99% (active) | 99.5% (active)
COC(=O)C1(Cc2ccc3c(c2)CCC3)Cc2ccc3c(c2C1O)CCC3 (stereo not given) | -2% | 94% (active) | 94.6% (active) | -1 | 96% (active) | 94.3% (active) | 15% | 97% (active) | 89.9% (active) | -4 | 94% (active) | 85% (active) | -1 | 95% (active) | 93.7% (active) | 4% | 94% (active) | 85.3% (active)
CCOC(=O)C1=C(C)NC(C)=C(C(=O)OCC)C1c1ccc([N+](=O)[O-])s1 | 61% | 98% (active) | 91.3% (active) | 35 | 98% (active) | 93.2% (active) | 49% | 95% (active) | 93.2% (active) | 29 | 77% (active) | 91.7% (active) | 40 | 83% (active) | 93.2% (active) | 65% | 98% (active) | 91.6% (active)
O=c1cccccc1[O-].O=c1cccccc1[O-].O=c1cccccc1[O-].[La+3] | 87% (active) | 87% (active) | 90.8% (active) | 52 | 52% | 91.8% (active) | 92% (active) | 92% (active) | 87.5% (active) | 59 | 59% | 89.8% (active) | 26 | 26% | 90.7% (active) | 74% (active) | 74% (active) | 88.6% (active)
Cc1ccc(S(=O)(=O)OCC2OC(c3ccccc3)OC3C(CO)OC(c4ccccc4)OC23)cc1 (stereo not given) | -1% | -6% | 16.7% | 0 | -5% | 50.5% | -3% | -6% | 11.3% | 4 | -10% | 16.2% | 0 | -5% | -0.65% | 0% | -6% | 60.5%
C/C(=N\NC(=S)NCCCNC(=S)N/N=C(\C)c1ccccn1)c1ccccn1 | 8% | 66% | 82.5% (active) | 9 | 75% (active) | 82.4% (active) | 10% | 77% (active) | 86.2% (active) | 18 | 78% (active) | 83.3% (active) | 0 | 60% | 83.1% (active) | 17% | 85% (active) | 88.9% (active)
CC(=O)Oc1ccccc1C(=O)/C=C/c1ccccc1 | 3% | 82% (active) | -11.2% | 7 | 89% (active) | 17.4% | 4% | 93% (active) | 11.6% | 0 | 40% | -17.3% | -1 | 90% (active) | 61% | -1% | 98% (active) | 9.75%
COc1ccc(OC)c(NC(=O)CCCC(=O)CC(=O)c2cccnc2)c1 | 63% | 62% | 4.45% | 50 | 53% | 1.8% | 69% | 70% (active) | -5.2% | 53 | 55% | 39.8% | 57 | 62% | -4.8% | 63% | 63% | -8.55%
O=[N+]([O-])c1ccccc1NCCO | 1% | -2% | -10.2% | 3 | 0% | -5.65% | -2% | -12% | -0.15% | 2 | 4% | 28.8% | 3 | 2% | -14.2% | 2% | 3% | -24.9%
O=S(=O)(Nc1ccccc1C(F)(F)F)c1ccc(F)cc1 | -23% | 49% | 80.6% (active) | 6 | 59% | 46.5% | -11% | 43% | 56.4% | -21 | 69% | 33.4% | -16 | 61% | 35.4% | -13% | 83% (active) | 80.2% (active)
COC(=O)CSc1nc2ccccc2[nH]1 | -146% | -48% | 27% | -48 | -47% | -11.8% | -64% | -39% | -6.2% | -50 | -59% | -27.1% | -63 | -46% | -19.6% | -119% | -119% | -29.6%
CCOC(=O)N1C2C=CC(=O)C(C=C2)N1C(=O)OCC (stereo not given) | -1% | 43% | 72.8% (active) | -9 | 61% | 85.5% (active) | 1% | 73% (active) | 85.1% (active) | 7 | 30% | 67.8% | 1 | 61% | 86.7% (active) | 18% | 85% (active) | 94.3% (active)
